Measurements: the supplement of paper PMC10849652
The full data set covers some 7,900 targets. This sample favours those with a hit. About 0.6% of all pairs of compound and target were hits.

Key:
Assay in all cases: log2 fold change, soluble protein after heating vs DMSO (PISA); higher = thermal stabilisation; K562 cells, 10 uM, 30 min; active = over 0.2 and 3.5 SD of the protein, either way, in both replicates (recomputed)
[1] = compound: C1=CC=C(C=C1)[C@H](COC2=CC3=C(C=C2)NC(=O)N3)NC(=O)C4=CC=CN(C4=O)CC5=CC(=C(C=C5)F)F
How it was run: (§1)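 K562 cells at 2×10^6 cells/mL were given 10 μM compound for 30 min. Aliquots then went through 3 min of heating across 48°C-58°C, were pooled, and were extracted in PBS with 0.5% NP-40 at 4°C, and the supernatant after 21,000xg for 90 min was quantified by TMTpro 16plex LC-MS/MS with channel sums equalised. Thermal stability relative to control samples, from duplicates, is given as log2 fold change.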

[2] = compound: CC1=C(SC2=C1C(=N[C@H](C3=NN=C(N32)C)CC(=O)N)C4=CC=C(C=C4)Cl)C
How it was run: as §1

[3] = compound: CC1=C2C(=CC=C1)N=C(N(C2=O)C3=CC=CC=C3C)CN4C=NC5=C(N=CN=C54)N
How it was run: as §1

[4] = compound: Cc1sc2c(c1C)C(c1ccc(Cl)cc1)=N[C@@H](CC(=O)OC(C)(C)C)c1nnc(C)n1-2
How it was run: as §1

[5] = compound: c1ccc([C@@H]2C[C@H]2NC2CCNCC2)cc1
How it was run: as §1

Measured: log2 fold change

ADD2 isoform 9 (UniProt P35612)
inactive: [1] 0.02

ATP6V0A1 (UniProt Q93050)
inactive: [1] 0.281

ALG14 (UniProt Q96F25)
Chain of UniProt Q96F25 (Q96F25 whole entry, looked up): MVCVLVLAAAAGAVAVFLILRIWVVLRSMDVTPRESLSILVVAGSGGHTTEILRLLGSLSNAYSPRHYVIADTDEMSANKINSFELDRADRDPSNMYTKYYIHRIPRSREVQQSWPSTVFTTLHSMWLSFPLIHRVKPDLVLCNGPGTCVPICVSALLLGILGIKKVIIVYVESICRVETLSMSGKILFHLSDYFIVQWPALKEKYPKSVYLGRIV
inactive: [1] -0.008 | [2] 0.019 | [3] 0.241 | [4] 0.051 | [5] 0.006

ARHGAP25 isoform 4 (UniProt P42331)
Chain of UniProt P42331 (P42331 whole entry, looked up): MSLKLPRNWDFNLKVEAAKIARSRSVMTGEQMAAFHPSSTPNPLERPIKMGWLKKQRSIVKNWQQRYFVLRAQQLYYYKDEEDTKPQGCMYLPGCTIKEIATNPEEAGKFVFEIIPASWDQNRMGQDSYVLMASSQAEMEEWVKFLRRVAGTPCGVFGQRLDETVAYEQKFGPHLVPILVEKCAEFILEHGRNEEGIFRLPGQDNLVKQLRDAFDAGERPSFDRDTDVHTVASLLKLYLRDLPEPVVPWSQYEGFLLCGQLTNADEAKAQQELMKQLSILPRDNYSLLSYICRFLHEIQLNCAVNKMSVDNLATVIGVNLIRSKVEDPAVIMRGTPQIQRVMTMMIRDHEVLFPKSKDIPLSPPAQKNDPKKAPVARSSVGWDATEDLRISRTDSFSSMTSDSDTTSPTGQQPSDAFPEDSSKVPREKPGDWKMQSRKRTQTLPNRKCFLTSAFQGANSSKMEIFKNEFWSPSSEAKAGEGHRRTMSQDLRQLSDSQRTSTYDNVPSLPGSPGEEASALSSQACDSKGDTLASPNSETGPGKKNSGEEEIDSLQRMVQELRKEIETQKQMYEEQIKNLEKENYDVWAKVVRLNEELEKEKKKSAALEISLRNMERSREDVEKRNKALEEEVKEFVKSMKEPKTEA
inactive: [1] -0.181 | [2] -0.171 | [3] -0.173 | [4] -0.018 | [5] 0.109

BTBD6 (UniProt Q96KE9)
Chain of UniProt Q96KE9 (Q96KE9 whole entry, looked up): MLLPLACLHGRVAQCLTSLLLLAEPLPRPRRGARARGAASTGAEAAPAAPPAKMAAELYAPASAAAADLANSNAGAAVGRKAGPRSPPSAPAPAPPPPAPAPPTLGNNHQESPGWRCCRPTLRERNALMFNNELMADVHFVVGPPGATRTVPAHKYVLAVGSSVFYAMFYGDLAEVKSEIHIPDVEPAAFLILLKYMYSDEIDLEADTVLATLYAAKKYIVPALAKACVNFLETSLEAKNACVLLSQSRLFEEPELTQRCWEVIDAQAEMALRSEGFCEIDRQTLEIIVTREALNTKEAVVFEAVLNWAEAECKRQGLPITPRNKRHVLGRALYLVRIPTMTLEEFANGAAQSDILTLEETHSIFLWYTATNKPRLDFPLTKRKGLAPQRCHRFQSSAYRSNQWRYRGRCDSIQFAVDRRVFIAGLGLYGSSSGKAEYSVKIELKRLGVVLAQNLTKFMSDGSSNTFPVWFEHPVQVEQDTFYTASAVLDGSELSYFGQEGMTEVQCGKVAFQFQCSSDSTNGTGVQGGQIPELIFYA
inactive: [1] 0.12 | [2] 0.073 | [3] 0.04 | [4] -0.117 | [5] -0.099

ATP11A (UniProt P98196)
Chain of UniProt P98196 (P98196 whole entry, looked up): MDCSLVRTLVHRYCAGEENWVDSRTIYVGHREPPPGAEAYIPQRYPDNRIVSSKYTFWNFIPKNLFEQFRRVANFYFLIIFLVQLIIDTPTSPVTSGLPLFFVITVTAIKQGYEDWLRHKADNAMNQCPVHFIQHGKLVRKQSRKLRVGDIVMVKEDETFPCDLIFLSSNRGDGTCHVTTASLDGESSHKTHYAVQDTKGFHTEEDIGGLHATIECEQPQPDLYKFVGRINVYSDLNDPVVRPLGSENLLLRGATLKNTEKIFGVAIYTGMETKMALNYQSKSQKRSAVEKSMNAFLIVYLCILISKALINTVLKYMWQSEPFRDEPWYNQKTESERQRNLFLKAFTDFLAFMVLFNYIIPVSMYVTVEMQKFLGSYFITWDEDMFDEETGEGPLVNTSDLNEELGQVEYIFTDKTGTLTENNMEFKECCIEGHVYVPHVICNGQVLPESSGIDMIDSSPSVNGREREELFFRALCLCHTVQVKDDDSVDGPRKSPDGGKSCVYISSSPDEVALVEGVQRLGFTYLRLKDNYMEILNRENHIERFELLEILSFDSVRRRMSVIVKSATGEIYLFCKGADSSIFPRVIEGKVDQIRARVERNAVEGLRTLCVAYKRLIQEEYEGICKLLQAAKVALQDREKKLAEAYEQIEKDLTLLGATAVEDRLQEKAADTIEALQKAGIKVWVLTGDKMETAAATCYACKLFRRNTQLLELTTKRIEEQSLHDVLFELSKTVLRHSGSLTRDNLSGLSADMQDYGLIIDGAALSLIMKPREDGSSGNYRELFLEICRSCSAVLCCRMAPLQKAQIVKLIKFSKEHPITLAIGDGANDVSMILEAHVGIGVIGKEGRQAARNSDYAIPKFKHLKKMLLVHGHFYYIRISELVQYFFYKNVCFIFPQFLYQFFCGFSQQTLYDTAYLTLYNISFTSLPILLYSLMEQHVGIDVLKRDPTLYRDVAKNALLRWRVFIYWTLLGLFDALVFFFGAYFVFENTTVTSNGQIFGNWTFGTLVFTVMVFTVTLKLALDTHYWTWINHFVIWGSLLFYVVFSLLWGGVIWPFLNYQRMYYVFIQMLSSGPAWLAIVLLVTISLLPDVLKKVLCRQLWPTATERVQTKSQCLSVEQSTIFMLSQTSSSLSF
inactive: [1] 0.001 | [2] -0.003 | [3] 0.085 | [4] -0.034 | [5] 0.062

AURKA (UniProt O14965)
Chain of UniProt O14965 (O14965 whole entry, looked up): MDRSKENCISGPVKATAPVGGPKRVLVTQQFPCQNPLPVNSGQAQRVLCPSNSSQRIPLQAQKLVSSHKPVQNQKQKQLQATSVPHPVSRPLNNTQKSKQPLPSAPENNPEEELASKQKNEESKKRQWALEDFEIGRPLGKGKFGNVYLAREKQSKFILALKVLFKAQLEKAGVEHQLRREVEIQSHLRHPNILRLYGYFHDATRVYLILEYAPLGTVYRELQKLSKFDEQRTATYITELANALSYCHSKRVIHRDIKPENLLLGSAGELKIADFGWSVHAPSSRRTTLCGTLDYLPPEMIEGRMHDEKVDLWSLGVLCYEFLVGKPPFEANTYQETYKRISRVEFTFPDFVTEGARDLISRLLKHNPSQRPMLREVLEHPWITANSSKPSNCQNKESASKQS
inactive: [1] 0 | [2] 0.148 | [3] 0.018 | [4] 0.009 | [5] -0.038

ATXN7L3 isoform 2 (UniProt Q14CW9)
Chain of UniProt Q14CW9 (Q14CW9 whole entry, looked up): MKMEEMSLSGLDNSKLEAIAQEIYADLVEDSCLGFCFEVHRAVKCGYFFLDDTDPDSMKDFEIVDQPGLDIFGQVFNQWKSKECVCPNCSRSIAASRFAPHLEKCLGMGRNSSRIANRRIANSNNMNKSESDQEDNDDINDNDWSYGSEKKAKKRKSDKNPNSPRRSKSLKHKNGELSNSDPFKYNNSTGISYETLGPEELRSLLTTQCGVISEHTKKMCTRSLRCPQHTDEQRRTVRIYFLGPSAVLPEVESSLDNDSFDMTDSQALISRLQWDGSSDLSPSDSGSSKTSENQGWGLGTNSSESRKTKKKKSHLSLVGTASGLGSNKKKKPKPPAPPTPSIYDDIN
inactive: [1] -0.156

BRAF (UniProt P15056)
Chain of UniProt P15056 (P15056 whole entry, looked up): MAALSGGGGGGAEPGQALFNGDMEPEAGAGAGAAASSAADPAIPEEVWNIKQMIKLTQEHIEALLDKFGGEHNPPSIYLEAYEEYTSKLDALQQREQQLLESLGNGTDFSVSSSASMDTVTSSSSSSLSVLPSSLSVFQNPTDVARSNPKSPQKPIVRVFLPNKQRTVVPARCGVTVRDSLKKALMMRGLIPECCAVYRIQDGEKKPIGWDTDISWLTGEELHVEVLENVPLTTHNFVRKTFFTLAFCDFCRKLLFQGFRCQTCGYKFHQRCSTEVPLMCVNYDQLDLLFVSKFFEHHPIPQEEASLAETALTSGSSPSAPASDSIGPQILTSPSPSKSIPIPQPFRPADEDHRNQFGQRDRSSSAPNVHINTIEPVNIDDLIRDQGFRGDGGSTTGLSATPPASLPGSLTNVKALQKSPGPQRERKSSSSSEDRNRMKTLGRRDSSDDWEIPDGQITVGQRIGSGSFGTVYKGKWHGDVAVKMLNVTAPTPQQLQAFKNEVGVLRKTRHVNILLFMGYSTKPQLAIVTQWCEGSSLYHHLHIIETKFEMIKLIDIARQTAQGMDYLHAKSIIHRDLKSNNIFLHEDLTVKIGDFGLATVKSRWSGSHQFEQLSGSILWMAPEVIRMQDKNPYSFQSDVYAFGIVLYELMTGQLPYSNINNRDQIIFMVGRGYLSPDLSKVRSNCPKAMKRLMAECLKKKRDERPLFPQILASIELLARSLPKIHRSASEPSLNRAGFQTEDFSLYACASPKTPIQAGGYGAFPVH
inactive: [1] -0.04 | [2] 0.075 | [3] 0.041 | [4] -0.018 | [5] -0.027

ARFIP1 isoform 2 (UniProt P53367)
Chain of UniProt P53367 (P53367 whole entry, looked up): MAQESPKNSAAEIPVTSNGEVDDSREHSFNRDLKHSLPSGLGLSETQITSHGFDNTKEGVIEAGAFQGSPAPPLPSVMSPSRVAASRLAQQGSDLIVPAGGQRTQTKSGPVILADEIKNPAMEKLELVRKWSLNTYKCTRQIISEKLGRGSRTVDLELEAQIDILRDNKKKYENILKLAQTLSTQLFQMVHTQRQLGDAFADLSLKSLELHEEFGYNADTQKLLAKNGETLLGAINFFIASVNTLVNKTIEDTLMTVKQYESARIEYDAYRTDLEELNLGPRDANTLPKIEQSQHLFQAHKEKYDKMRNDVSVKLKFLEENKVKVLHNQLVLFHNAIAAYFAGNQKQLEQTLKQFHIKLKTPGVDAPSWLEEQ
inactive: [1] 0.009

ABHD11 (UniProt Q8NFV4)
Chain of UniProt Q8NFV4 (Q8NFV4 whole entry, looked up): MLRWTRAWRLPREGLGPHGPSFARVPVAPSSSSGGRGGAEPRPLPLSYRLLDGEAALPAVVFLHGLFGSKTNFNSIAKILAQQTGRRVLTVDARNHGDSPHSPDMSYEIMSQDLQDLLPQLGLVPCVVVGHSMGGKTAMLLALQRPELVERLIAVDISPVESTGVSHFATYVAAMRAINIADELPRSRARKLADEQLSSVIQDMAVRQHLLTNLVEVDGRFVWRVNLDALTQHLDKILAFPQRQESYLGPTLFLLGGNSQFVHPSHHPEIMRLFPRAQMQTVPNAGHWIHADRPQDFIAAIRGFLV
inactive: [1] -0.008 | [2] 0.127 | [3] 0.136 | [4] -0.12 | [5] -0.037
